Source: PubChem BioAssay (NCATS)
Values joined by “and” are separate entries in the source; they are usually repeats but may differ in a detail not shown here. Equal entries are not always repeated. Inconclusive results are not listed. Active and inactive are the calls of the source. Calls come from the whole dose curve; as a rule, active = well fitted inhibition curve with a large enough effect; inconclusive = small, poorly fitted or top-dose-only effect; inactive = flat fitted curve, though single readings scatter.

Tests used:
CRL-7250 = normal cell line; assay: Cytotoxic Profiling of Annotated Libraries Using Quantitative High-Throughput Screening (AID 1296008); conditions: Five cell lines viability, CellTiter-Glo ATP luminescence, 48-72 h; max response: stronger effect = lower value; note: potency is the fitted concentration of half-maximal effect; for max response: % is set by controls: 0 for no effect and ±100 for the full control effect
Outline: (§1)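 Compounds were pin-transferred onto cells and incubated 48 or 72 hr at 37 degree Celsius, 95% humidity. CellTiter-Glo was added, plates sat 10 min at room temperature, then ATP-coupled luminescence was imaged as the viability read-out.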

HEK293 = assay: as above; conditions: Five cell lines viability, CellTiter-Glo ATP luminescence, 48-72 h; max response: stronger effect = lower value
Outline: as §1

HaCat = assay: as above; conditions: Five cell lines viability, CellTiter-Glo ATP luminescence, 48-72 h; max response: stronger effect = lower value
Outline: as §1

KB-3-1 = assay: as above; conditions: Five cell lines viability, CellTiter-Glo ATP luminescence, 48-72 h; max response: stronger effect = lower value
Outline: as §1

GB4 = assay: qHTS profiling for inhibitors of Plasmodium falciparum proliferation (AID 504749);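 note: 0% = DMSO vehicle and full inhibition = artemisinin control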; conditions: P. falciparum in erythrocytes, SYBR Green DNA, 72 h; series mostly up to 28.7 µM
Outline: (§2)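 P. falciparum-infected erythrocytes (0.3% parasitemia, 2.5% hematocrit final) were exposed to compounds for 72 h at 37 C in 5% CO2, then lysed with SYBR Green buffer overnight at room temperature; parasite DNA fluorescence was normalized to artemisinin and DMSO controls.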

HB3 = assay: as above; conditions: P. falciparum in erythrocytes, SYBR Green DNA, 72 h; series mostly up to 28.7 µM
Outline: as §2

ICS = assay: as above; conditions: P. falciparum in erythrocytes, SYBR Green DNA, 72 h; series mostly up to 28.7 µM
Outline: as §2

JCK = assay: as above; conditions: P. falciparum in erythrocytes, SYBR Green DNA, 72 h; series mostly up to 28.7 µM
Outline: as §2

N140 = assay: as above; conditions: P. falciparum in erythrocytes, SYBR Green DNA, 72 h; series mostly up to 28.7 µM
Outline: as §2

P93_24 = assay: as above; conditions: P. falciparum in erythrocytes, SYBR Green DNA, 72 h; series mostly up to 28.7 µM
Outline: as §2

P94_40 = assay: as above; conditions: P. falciparum in erythrocytes, SYBR Green DNA, 72 h; series mostly up to 28.7 µM
Outline: as §2

PAD = assay: as above; conditions: P. falciparum in erythrocytes, SYBR Green DNA, 72 h; series mostly up to 28.7 µM
Outline: as §2

PC15 = assay: as above; conditions: P. falciparum in erythrocytes, SYBR Green DNA, 72 h; series mostly up to 28.7 µM
Outline: as §2

PC26 = assay: as above; conditions: P. falciparum in erythrocytes, SYBR Green DNA, 72 h; series mostly up to 28.7 µM
Outline: as §2

PC49 = assay: as above; conditions: P. falciparum in erythrocytes, SYBR Green DNA, 72 h; series mostly up to 28.7 µM
Outline: as §2

SC27B = assay: as above; conditions: P. falciparum in erythrocytes, SYBR Green DNA, 72 h; series mostly up to 28.7 µM
Outline: as §2

TAB109 = assay: as above; conditions: P. falciparum in erythrocytes, SYBR Green DNA, 72 h; series mostly up to 28.7 µM
Outline: as §2

TAB113 = assay: as above; conditions: P. falciparum in erythrocytes, SYBR Green DNA, 72 h; series mostly up to 28.7 µM
Outline: as §2

TAB165 = assay: as above; conditions: P. falciparum in erythrocytes, SYBR Green DNA, 72 h; series mostly up to 28.7 µM
Outline: as §2

W2 = assay: as above; conditions: P. falciparum in erythrocytes, SYBR Green DNA, 72 h; series mostly up to 28.7 µM
Outline: as §2
Note: nearly all actives have a fitted effect of over 60% in size.

CC#CCn1c(N2CCC[C@@H](N)C2)nc2c1c(=O)n(Cc1nc(C)c3ccccc3n1)c(=O)n2C
inactive: max response (CRL-7250) 0.558% | max response (HEK293) -21.1% | max response (HaCat) 3.66% | max response (KB-3-1) -0.824%

CC(C)(Cc1ccc2ccccc2c1)NC[C@@H](O)COc1cccc(Cl)c1C#N
inactive: outcome (CRL-7250) | max response (HEK293) -1.92% | max response (HaCat) -22.6% | max response (KB-3-1) 2.48%

COc1ccc2c3c1OC1C[C@@H](O)C=C[C@@]31CCN(C)C2 (stereo partly drawn)
inactive: max response (CRL-7250) -0.2% | max response (HEK293) -3.03% | outcome (HaCat) | max response (KB-3-1) -3.8%

CC(C)(C)c1cc(C(=O)O)c(NC(=O)Nc2ccc3[nH]ncc3c2)s1
inactive: max response (CRL-7250) -5.25% and -2.72% | max response (HEK293) -1.74% and 1.5% | max response (HaCat) -3.43% | outcome (HaCat) | max response (KB-3-1) -9% | outcome (KB-3-1)

O=C(O)CCc1nc(-c2ccccc2)c(-c2ccccc2)o1
inactive: max response (CRL-7250) -11.7% and 0.986% | max response (HEK293) -15.1% and -1.16% | max response (HaCat) -18.5% | outcome (HaCat) | max response (KB-3-1) -6.48% | outcome (KB-3-1)

O=C(O)Cc1cccc2ccccc12
inactive: Potency (GB4) | Potency (HB3) | Potency (ICS) | outcome (JCK) | Potency (N140) | outcome (P93_24) | Potency (P94_40) | outcome (PAD) | outcome (PC15) | Potency (PC26) | outcome (PC49) | Potency (SC27B) | outcome (TAB109) | Potency (TAB113) | Potency (TAB165) | Potency (W2) | outcome (CRL-7250) | max response (HEK293) 0.788% and 3.55% | max response (HaCat) -10.3% | outcome (HaCat) | max response (KB-3-1) 13.8% and -7.33%

CCN1CCC[C@H]1CNC(=O)c1cc(S(N)(=O)=O)ccc1OC
inactive: Potency (GB4) | Potency (HB3) | Potency (ICS) | outcome (JCK) | Potency (N140) | outcome (P93_24) | Potency (P94_40) | outcome (PAD) | outcome (PC15) | Potency (PC26) | outcome (PC49) | Potency (SC27B) | outcome (TAB109) | Potency (TAB113) | Potency (TAB165) | Potency (W2) | max response (CRL-7250) -0.0938% and -2.14% | outcome (HEK293) | max response (HaCat) -3.98% | outcome (HaCat) | max response (KB-3-1) -2.45% | outcome (KB-3-1)

COC(=O)[C@@H]1[C@H]2C[C@H]3c4[nH]c5ccccc5c4CCN3C[C@@H]2CC[C@@H]1O
inactive: outcome (CRL-7250) | max response (HEK293) -10.9% and -9.65% | max response (HaCat) 0.769% | outcome (HaCat) | max response (KB-3-1) -4.37% and 9.99%

CC(C)[C@H](CO)Nc1nc(Nc2ccc(C(=O)O)c(Cl)c2)c2ncn(C(C)C)c2n1
inactive: outcome (CRL-7250) | max response (HEK293) 1.29% | max response (HaCat) 4.58% | outcome (HaCat) | outcome (KB-3-1)

CC(C)C(=O)Oc1ccc(CO)cc1[C@H](CCN(C(C)C)C(C)C)c1ccccc1
inactive: max response (CRL-7250) -3.71% and 3.58% | max response (HEK293) -22.5% and -1.3% | max response (HaCat) -23.8% | outcome (HaCat) | max response (KB-3-1) -1.04% and 2.37%

O=C(Nc1ccccc1-c1cn2c(CN3CCNCC3)csc2n1)c1cnc2ccccc2n1
inactive: max response (HaCat) 4.92% | outcome (HaCat)
active: Potency (CRL-7250) 26.4 µM | Potency (HEK293) 23.5 µM

Nc1ncnc2c1ncn2[C@@H]1O[C@@H](CO)[C@H](O)[C@H]1O
inactive: outcome (CRL-7250) | outcome (HEK293) | outcome (HaCat) | outcome (KB-3-1)

CC(=Cc1ccccc1)C=C1SC(=S)N(CC(=O)O)C1=O
inactive: max response (CRL-7250) -0.535% | max response (HEK293) -4.91% | outcome (HaCat) | max response (KB-3-1) -2.93%

CC(=O)N(C)C1(c2ccccc2)CCN(CCC[C@]2(c3ccc(Cl)c(Cl)c3)CCCN(C(=O)c3ccccc3)C2)CC1
active: Potency (HEK293) 662 nM and 18.4 µM | Potency (HaCat) 2.35 µM and 20.6 µM | Potency (KB-3-1) 0.372 µM
inactive: max response (CRL-7250) -7.82%

C[N+]1(C)[C@@H]2CC(OC(=O)[C@H](CO)c3ccccc3)C[C@H]1[C@H]1O[C@@H]12 (stereo partly drawn)
inactive: max response (CRL-7250) 4.18% | outcome (HEK293) | outcome (HaCat) | max response (KB-3-1) 2.27%

Cc1[nH]c(C=C2C(=O)Nc3ccc(S(=O)(=O)Cc4c(Cl)cccc4Cl)cc32)c(C)c1C(=O)N1CCC[C@H]1CN1CCCC1
active: Potency (HEK293) 23.5 µM
inactive: max response (CRL-7250) 1.44% | max response (HaCat) -4.31% | max response (KB-3-1) 1.95%

CN(C[C@@H]1COCCO1)S(=O)(=O)Nc1ccc2ccc3ncc(-c4cnn(C)c4)cc3c(=O)c2c1
active: Potency (CRL-7250) 0.469 µM | Potency (HEK293) 4.18 µM and 6.51 µM | Potency (HaCat) 10.3 µM | Potency (KB-3-1) 7.43 µM

CN1C[C@H]2c3ccccc3Oc3ccc(Cl)cc3[C@@H]2C1
active: Potency (HEK293) 10.6 µM
inactive: max response (CRL-7250) -7.6% and -3.52% | outcome (HaCat) | max response (KB-3-1) -7.18%

O=C(O)c1ccc(-c2c[nH]c3ncc(-c4ccccc4)cc23)cc1C1CCCC1
inactive: max response (CRL-7250) -5.06% | outcome (HEK293) | outcome (HaCat) | outcome (KB-3-1)
